# This is a sample that favours compounds with a hit; in the whole collection about 1.6% have one here.
# KCNQ2 pot: potentiators of rat KCNQ2 potassium channel. O88943. CHO-K1 KCNQ2, FluxOR thallium flux fluorescence; active compounds read high. B-score at 10 µM. 310,000 tested, 0.54% active. AID 2239;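 active = fluorescence ratio B-score at least 3 SD of library B-scores, with initial fluorescence B-score within 3 of them, cut at about 5.3 in these data; same plate scores as AID 2156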;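 also: B-score of peak minus minimum over baseline fluorescence ratio after K+ and Tl+ stimulus; positive B-score means potentiation of KCNQ2 with more thallium influx and brighter signal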
# KCNQ2 block: KCNQ2 (rat) channel inhibition; CHO-K1 KCNQ2, FluxOR thallium flux, 20 min; active compounds read low; B-score at 10 µM; 310,000 tested, 1.1% active; O88943;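 active = fluorescence ratio B-score at most minus 3 library SDs, with starting brightness B-score within 2 library SDs, cut at about -5.5 in these data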
# Kir21 confirm: confirmation of mouse Kir2.1 potassium channel inhibitors | shares compounds with KCNQ2 pot | Kir2.1-expressing cells, FluxOR thallium flux fluorescence; active compounds read low | Tl flux remaining, % of negative control (active compounds read low), % at 10 µM | 2,300 tested, 41% active | AID 2032;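 active = Primary-screen hit whose thallium flux fell at least 3 control SD below untreated wells in both duplicates, with normal baseline fluorescence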;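 also: 0% = blank wells without stimulus and 100% = stimulated no-compound controls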
# HEK293 Tl flux: counter-screen for Kir2.1 inhibitors: effect in parental HEK293 cells; shares compounds with KCNQ2 pot; FluxOR thallium flux fluorescence; 0% = unstimulated blank wells; FluxOR signal as % of negative control (100 = no effect), % at 10 µM; 2,300 tested, 19% active; AID 2105;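 active = dye signal at least 3 control SD above or below untreated wells in both duplicates, raw fluorescence within 3, either direction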;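 also: percent is based on the flux ratio of peak minus minimum fluorescence over baseline F0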
# CHO-K1 Tl ctr: alters thallium flux in parental CHO-K1 cells, KCNQ2 counter-screen. AID 2282. FluxOR thallium flux fluorescence; zero = vehicle mean+3SD, 100% = vehicle-minus-blank window. activity increase over 3SD of controls, % at 10 µM. 1,200 tested, 43% active. shares compounds with KCNQ2 pot;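 active = signal rise of at least 3 SD above the untreated control mean, in both duplicate wells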;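 also: counter screen of KCNQ2 potentiator hits so any rise reflects channel-independent effects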
# KCNQ1 sel pot: tests whether KCNQ2 potentiators also act on human KCNQ1 | shares compounds with KCNQ2 pot | CHO KCNQ1 stable, FluxOR thallium flux fluorescence; beyond 3SD, as % of vehicle-control signal | activation over 3SD threshold, % at 10 µM | 1,200 tested, 28% active | AID 2283;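 active = fluorescence ratio rise of at least 3 SD of vehicle wells above their mean, in both replicate wells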;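 also: 0% = vehicle mean plus 3 SD and 100% = vehicle minus unstimulated blank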
# KCNQ2 pot confirm: rat KCNQ2 channel potentiator confirmation; shares compounds with KCNQ2 pot; CHO-KCNQ2 cells, FluxOR thallium flux fluorescence; potentiation, less the hit threshold, % at 10 µM; 1,200 tested, 68% active;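 active = fluorescence ratio rising 3 SD or more over the vehicle control mean in both replicates, plus primary screen hit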;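 also: peak minus minimum thallium fluorescence divided by baseline after K/Tl stimulus; 0% = vehicle mean plus 3 SD and 100% = vehicle minus unstimulated blank difference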
# Kir2-1 sel: mouse Kir2.1 off-target activity of KCNQ2 potentiators; shares compounds with KCNQ2 pot; HEK293 Kir2.1, FluxOR thallium flux fluorescence; activity over 3SD threshold, % at 10 µM; 1,200 tested, 2% active; AID 2345;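 active = fluorescence ratio rise of at least 3 SD above the vehicle-control mean, seen in both replicates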;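 also: 0% = vehicle mean plus 3 SD and 100% = vehicle minus no-stimulus blank window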
# KCNQ2 W236L MoA: rat KCNQ2 W236L mutant potentiation by KCNQ2 potentiators; shares compounds with KCNQ2 pot; CHO KCNQ2-W236L, automated patch clamp current; current increase over 3SD of negative controls (%), active compounds read high, % at 25 µM; 940 tested, 10% active; AID 2558;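 active = current increase at least 3 SD of the untreated controls above them in both duplicate recordings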
# Target sequence (O88943 whole entry W236L, looked up): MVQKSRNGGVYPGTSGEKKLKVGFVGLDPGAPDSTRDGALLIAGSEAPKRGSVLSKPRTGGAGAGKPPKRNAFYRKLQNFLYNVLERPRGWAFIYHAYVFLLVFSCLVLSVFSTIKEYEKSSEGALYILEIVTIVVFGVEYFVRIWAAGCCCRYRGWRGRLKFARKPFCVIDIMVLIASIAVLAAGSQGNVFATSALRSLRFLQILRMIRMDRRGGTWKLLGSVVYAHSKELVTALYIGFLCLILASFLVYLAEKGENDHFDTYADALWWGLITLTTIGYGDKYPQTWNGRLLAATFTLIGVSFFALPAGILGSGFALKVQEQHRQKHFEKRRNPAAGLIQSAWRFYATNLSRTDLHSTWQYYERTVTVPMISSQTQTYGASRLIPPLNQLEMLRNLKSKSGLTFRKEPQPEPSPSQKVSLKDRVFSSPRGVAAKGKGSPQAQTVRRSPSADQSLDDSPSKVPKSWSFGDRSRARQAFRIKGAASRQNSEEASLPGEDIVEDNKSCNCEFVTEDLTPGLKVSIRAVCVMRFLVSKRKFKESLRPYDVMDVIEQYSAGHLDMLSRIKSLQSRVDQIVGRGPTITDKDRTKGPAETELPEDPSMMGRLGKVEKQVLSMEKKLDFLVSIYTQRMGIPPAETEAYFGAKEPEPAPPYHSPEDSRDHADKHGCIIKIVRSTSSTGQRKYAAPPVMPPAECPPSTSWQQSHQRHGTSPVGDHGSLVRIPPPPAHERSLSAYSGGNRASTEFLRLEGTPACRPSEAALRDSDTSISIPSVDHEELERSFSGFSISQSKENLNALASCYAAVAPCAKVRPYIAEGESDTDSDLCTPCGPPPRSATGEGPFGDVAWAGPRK
# * = called active by the depositor; i = inactive; / = no result shown.
SMILES,KCNQ2 pot,KCNQ2 block,Kir21 confirm,HEK293 Tl flux,others
CCOC(=O)c1cnc2ccccc2c1Nc1cc(C(=O)O)ccc1C,0.87,i,/,/,
O=C(O)c1ccc2nc(-c3ccco3)c(-c3ccco3)nc2c1,/,i,/,/,
COc1cc(/C=N/NC(=O)Cc2ccccc2)ccc1Oc1ccc([N+](=O)[O-])cc1[N+](=O)[O-],0.78,i,/,/,
Cc1occc1C(=O)NNC(=S)NC(=O)COc1ccc(Cl)cc1Cl,9.5*,i,i,149%*,CHO-K1 Tl ctr=-18;KCNQ1 sel pot=93*;KCNQ2 pot confirm=6.5*;Kir2-1 sel=-25;KCNQ2 W236L MoA=i
Cc1ccc2oc(C(=O)N3CCC(O)(c4cccc(C(F)(F)F)c4)CC3)c(C)c2c1,/,i,/,/,
COc1cc(SC)ccc1C(=O)N(CC(=O)Nc1ccccc1Br)Cc1ccco1,/,i,/,/,
COc1ccccc1CNC(=O)CSCc1cnn(-c2ccccc2)c1-n1cccc1,/,i,i,i,
Cc1cc(OCC(O)CN2CCc3ccccc3C2)cc(C(C)C)c1 (configuration not stated),/,i,53%*,i,
Cc1cccc(OCC(=O)NCC(=O)N/N=C/c2cc(Br)cc(Br)c2O)c1,10*,i,i,i,CHO-K1 Tl ctr=6.9*;KCNQ1 sel pot=0.7*;KCNQ2 pot confirm=-12;Kir2-1 sel=-27
COc1ccc(-n2nc3c(c2NC(=O)c2cc4ccccc4o2)CS(=O)(=O)C3)cc1,/,i,/,/,
OCCN1CCN(CCCN2c3ccccc3Sc3ccc(Cl)cc32)CC1,/,i,/,/,
Cc1ccccc1Nc1scc(-c2ccc(Cl)cc2)[n+]1-c1ccccc1C,/,i,/,/,
Cc1cccc(C)c1NC(=O)C1CC2CCC1C2 (configuration not stated),6.2*,i,i,i,CHO-K1 Tl ctr=2.9*;KCNQ1 sel pot=34*;KCNQ2 pot confirm=-3;Kir2-1 sel=-32;KCNQ2 W236L MoA=i
O=c1oc2cc(O)ccc2c2c1CCCC2,0.87,i,i,i,
CSc1ccc(OC2CCN(Cc3ccccc3)CC2)cc1,/,i,/,/,
Cc1cccc(-c2nc(CN3CCCC(C(=O)NC4CCCCC4)C3)c(C)o2)c1 (configuration not stated),/,i,/,/,
CCc1ccc(C(C)NC(=S)NCc2ccc(F)cc2)cc1 (configuration not stated),4.6,i,/,/,
O=C(c1ccc(Br)cc1)N1CCN(Cc2ccccc2)CC1,/,i,/,/,
C=CCn1c(SCC(=O)c2cccs2)nc2sc(C)c(C)c2c1=O,/,i,/,/,
Cc1[nH]c2ccccc2c1C(=O)C(=O)N1CCCc2ccccc21,/,i,/,/,
CO/N=C/CC(=O)c1ccc([N+](=O)[O-])c(CS(=O)(=O)c2ccc(Cl)cc2)c1,/,i,/,/,
Cc1ccc(-c2cc(C(=O)N3CCCC(C(F)(F)F)C3)c3ccccc3n2)o1 (configuration not stated),/,i,/,/,
COc1ccc(-n2c(C)cc(/C=C3\SC(=S)NC3=O)c2C)cc1,/,i,/,/,
Cc1ccc(N(C(=O)c2snc(C(N)=O)c2N)C(C(=O)NC2CCCC2)c2ccco2)cc1 (configuration not stated),/,i,/,/,
CC(C)(C)c1csc(N/N=C/c2cccnc2)n1,1.5,i,/,/,
SMILES,KCNQ2 pot,KCNQ2 block,Kir21 confirm,HEK293 Tl flux,others
N#Cc1ccc(CSc2nnc(-c3ccncc3)n2CCc2ccccc2)cc1,/,i,/,/,
N#CC1=C(N)NC(=S)C(C(N)=O)C1c1ccc([N+](=O)[O-])cc1 (configuration not stated),/,i,/,/,
Oc1c(CN2CCN(c3ccccn3)CC2)cc(Cl)c2cccnc12,11*,i,i,146%*,CHO-K1 Tl ctr=4.1*;KCNQ1 sel pot=-5;KCNQ2 pot confirm=24*;Kir2-1 sel=-25;KCNQ2 W236L MoA=i
O=C(Nc1ccc(OCc2ccccc2)cc1)Nc1cccnc1,7.2*,i,i,i,CHO-K1 Tl ctr=-25;KCNQ1 sel pot=64*;KCNQ2 pot confirm=11*;Kir2-1 sel=-31;KCNQ2 W236L MoA=i
CC(C)NC(=O)CSc1nc2ccccc2n1CC(=O)N(C(C)C)C(C)C,0.34,i,/,/,
CC(NC(=O)CCc1ccccc1)c1ccc2c(c1)OCO2 (configuration not stated),8.5*,i,i,i,CHO-K1 Tl ctr=-3;KCNQ1 sel pot=-8;KCNQ2 pot confirm=45*;Kir2-1 sel=-47;KCNQ2 W236L MoA=i
Cc1ccc(N=Nc2c(N)[nH]n3c(=O)cc(-c4ccccc4)nc23)cc1,4.3,i,/,/,
Cc1cc2cc(CCNC(=O)CCCc3ccccc3)c(=O)[nH]c2cc1C,/,i,/,/,
COc1ccc(-c2[nH]ncc2CNC(C)c2ccccc2Cl)cc1F (configuration not stated),3,i,60%*,i,
CC(C)c1ccc(C(C)NCCS(=O)(=O)c2ccc(Cl)cc2)cc1 (configuration not stated),/,i,56%*,i,
CCn1ncc(Br)c1C(=O)Nc1ccc(C(C)C)cc1,0.81,i,/,/,
O=C(CC12CC3CC(CC(C3)C1)C2)NCC(c1ccc(F)cc1)N1CCOCC1 (configuration not stated),11*,i,i,i,CHO-K1 Tl ctr=-13;KCNQ1 sel pot=-15;KCNQ2 pot confirm=36*;Kir2-1 sel=-49;KCNQ2 W236L MoA=i
CSc1ccc(NC(=O)NCCCN2CCC(Cc3ccccc3)CC2)cc1,/,i,64%*,i,
CC1CCCCC1n1c(=S)[nH]c2ccccc2c1=O (configuration not stated),6.6*,i,i,208%*,CHO-K1 Tl ctr=0.6*;KCNQ1 sel pot=20*;KCNQ2 pot confirm=19*;Kir2-1 sel=-24;KCNQ2 W236L MoA=i
Cc1[nH][nH]c(=O)c1C(c1ccc(-c2cccc(Cl)c2)o1)c1c(C)[nH][nH]c1=O,-5.9,-5.9*,i,i,
C=CCNC(=O)NC(=O)COC(=O)CC(NC(N)=O)c1ccc(Cl)cc1 (configuration not stated),0.21,i,/,/,
CC1CN(c2ccc([N+](=O)[O-])c(NCCOc3ccccc3)c2)CC(C)N1 (configuration not stated),/,i,/,/,
O=C(COc1ccccc1)NCC(c1ccco1)N1CCN(c2ccc(F)cc2)CC1 (configuration not stated),/,i,/,/,
Cc1cccc(N2CCN(C(=O)c3ccc(-n4cncn4)c([N+](=O)[O-])c3)CC2)c1C,/,i,/,/,
Nc1ncnc2c1nc(SCCO)n2Cc1ccccc1,1.1,i,/,/,
O=C1ON=C(c2ccccc2)/C1=C/c1ccc(O)cc1,/,i,i,i,
O=C(CCc1cccc(Cl)c1)N1CCCC(Nc2ccccc2)C1 (configuration not stated),-7,-7*,70%*,i,
O=[N+]([O-])c1ccc(N/N=C/c2ccccc2O)cc1,7.9*,i,i,74%*,CHO-K1 Tl ctr=56*;KCNQ1 sel pot=-20;KCNQ2 pot confirm=-24;Kir2-1 sel=-43
CCC(=O)NCC(c1cccs1)N1CCOCC1 (configuration not stated),0.5,i,/,/,
